PubChem BioAssay AID2685 (National Center for Advancing Translational Sciences (NCATS), 2010)
The whole screen tested about 320,000 compounds, of which about 2,100 (0.66%) were called active. Another 53% or so got no clear call; they are omitted. Calls come from the whole dose curve; as a rule, active = well fitted inhibition curve with a large enough effect in the signal ratio, with a control signal flat (not every such curve was filed as active); inconclusive = small, poorly fitted or top-dose-only effect, or effect the other way, or a change in a side signal; inactive = flat fitted curve, though single readings scatter; the % refers to the signal ratio. The sample as a whole holds a higher share of actives than the screen did.

Assay: qHTS Assay for Lipid Storage Modulators in Drosophila S3 Cells;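 for cell number change: cells counted by Cell Tracker Red CMTPX staining in the red channel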; for lipid storage change, negative = inhibition: % is set by controls: 0 for no effect and ±100 for the full control effect
Details: BODIPY lipid droplet fluorescence, 18-24 h, cells fed with added oleic acid; cell number change: measured here: cell count max response; series mostly up to 46.1 µM; lipid storage change, negative = inhibition: at the top concentration
Summary of the method: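 Drosophila S3 cells loaded with oleic acid (400 uM, as added) and compounds at several concentrations; lipid droplets imaged by 488-nm laser-scanning cytometry, 500–530 nm intensity and object ratio to cell channel. Percent activity normalized to 20 uM Triacsin C.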
Potency is the fitted concentration of half-maximal effect.

| SMILES | outcome | cell number change [%] | lipid storage change, negative = inhibition | Potency |
| --- | --- | --- | --- | --- |
| CNC(=O)N(C1=NCCCCC1)c1ccc(Br)cc1 | – | -6.67 | -2.09% (inactive) | – |
| O=[N+]([O-])c1ccc(-c2ccc(S(=O)(=O)N3CCOCC3)cc2)cc1 | inactive | -1.81 | – | – |
| COc1ccc(/C=C2\SC(=S)N(N3CCOCC3)C2=O)c(OC)c1 | – | 7.5 | 18% (inactive) | – |
| Cc1nc(C)c(C(=O)OCC(=O)NCCc2ccc(S(N)(=O)=O)cc2)s1 | inactive | 5.35 | – | – |
| COc1ccc(S(=O)(=O)NCC(=O)NCc2cc(=O)n(C)c(=O)n2C)cc1C | inactive | 10.1 | – | – |
| Cc1ccc(-c2nnn(CC(=O)N(Cc3ccco3)C(C(=O)NC(C)(C)C)c3cccs3)n2)o1 (stereo unspecified) | – | -15.2 | -15.4% (inactive) | – |
| CCOC(=O)Cn1c(=N)n(Cc2ccccc2F)c2ccccc21 | – | -1.47 | – | 18.4 µM (active) |
| COc1ccc(C2/C(=C(\O)c3ccc(OC)c(Cl)c3)C(=O)C(=O)N2CCN(C)C)cc1 (stereo unspecified) | – | 7.61 | -3.93% (inactive) | – |
| Cn1cccc1P(=O)(c1cccn1C)c1cccn1C | – | -5 | – | 5.17 µM (active) |
| COc1ccc(NCc2nnc(SCC(=O)NCc3ccco3)n2-c2ccccc2OC)cc1 | – | 13.6 | 4.09% (inactive) | – |
| N#C/C(=N\Nc1ccc(F)cc1)C(=N)N1CCCCCC1 | – | 0.927 | -5.17% (inactive) | – |
| CCN(C(=O)COC(=O)/C(=C/c1ccccc1)n1nnnc1C)C1CCCCC1 | – | -1.15 | – | 7.31 µM (active) |
| CCc1ccc(C(=O)Nc2ccc3c(c2)n(C)c(=O)n3C)cc1 | – | -19.7 | -15.8% (inactive) | – |
| O=C1CC(c2ccccc2)CN1S(=O)(=O)c1ccccc1 (stereo unspecified) | – | -20.2 | – | 20.6 µM (active) |
| COc1ccccc1NS(=O)(=O)c1ccc2oc(SCc3ccc(F)cc3)nc2c1 | inactive | -19.8 | – | – |
| CCc1nn(C(CC)C(=O)NCc2cccc(OC)c2)c(=O)c2cc3occc3n12 (stereo unspecified) | inactive | – | – | – |
| CC1CC(c2ccccc2)=Nc2ccccc2N1 (stereo unspecified) | – | 13.7 | – | 0.82 µM (active) |
| Cc1cc(=O)oc2cc(OCc3ccc(C(=O)OCC(=O)N(C)C4CCS(=O)(=O)C4)cc3)ccc12 (stereo unspecified) | – | -7.42 | -1.78% (inactive) | – |
| O=C(Nc1ccccc1C(=O)NC1CC1)c1ccccc1 | – | 10.8 | 3.91% (inactive) | – |
| CCOC(=O)C1=C(CN2CCN(C(=O)c3ccco3)CC2)NC(=O)NC1c1ccc(OC(C)C)cc1 (stereo unspecified) | – | -20.3 | – | 18.4 µM (active) |
| NC(=O)Cn1nc([N+](=O)[O-])nc1Oc1ccccc1C(=O)N1CCOCC1 | – | -24.1 | – | 14.6 µM (active) |
| Cc1cccc2cc3c(NC(=O)C(C)(C)C)nn(CC(C)C)c3nc12 | – | -9.6 | -8.08% (inactive) | – |

| SMILES | outcome | cell number change [%] | lipid storage change, negative = inhibition | Potency |
| --- | --- | --- | --- | --- |
| CC1CCCC(NC(=O)COC(=O)c2cccs2)C1C (stereo unspecified) | – | 0.184 | 2.84% (inactive) | – |
| CCOC(=O)c1c[nH]c2c(C)cc(C)cc2c1=O | – | -13.9 | -5.71% (inactive) | – |
| CCOC(=O)C(O)(CC(=O)Nc1cc(F)ccc1C)C(F)(F)F (stereo unspecified) | – | 6.77 | 7.55% (inactive) | – |
| O=C(CN1C(=O)c2cccnc2Oc2ccc(Cl)cc21)Nc1ccccc1F | – | -28 | -6.56% (inactive) | – |
| COc1ccccc1CNS(=O)(=O)c1c(C)[nH]c(C)c1C(=O)N1CCCC1 | inactive | – | – | – |
| CCN(CC)CCNC(=O)c1ccc(NC(=O)c2ccc3c(c2)CCC3)cc1 | – | 2.22 | 9.17% (inactive) | – |
| COC(=O)c1cccc(C23CC4(C2)[C@H](CN(Cc2cccnc2)[C@@H]4c2ccccc2)C3c2ccc(Cl)nc2)c1 (stereo partly specified) | – | 17.9 | 16.4% (inactive) | – |
| N#Cc1ccc(OCC(=O)N/N=C/C2CC=CCC2)cc1 (stereo unspecified) | – | 18.8 | -10.4% (inactive) | – |
| Cn1c(C(=O)NCCC2=CCCCC2)cc2c(=O)n3ccccc3nc21 | inactive | – | – | – |
| CC(C)(C)C(=O)/C=c1\s/c(=C\c2ccc(-c3ccc([N+](=O)[O-])cc3)o2)c(=O)n1CC(=O)NC(N)=O | – | -31.4 | – | 1.03 µM (active) |
| O=C(CCNS(=O)(=O)c1ccccc1F)N1CCN(C(c2ccccc2)c2ccccc2)CC1 | – | – | – | 23.1 µM (active) |
| COc1ccc(CN2CCN(Cc3cccc(OC)c3)C(CCO)C2)cc1 (stereo unspecified) | – | 0.486 | 15.7% (inactive) | – |
| CCN(CC)CCn1c(=N)n(CCO)c2ccccc21 | – | -11.1 | – | 3.26 µM (active) |
| Cc1ccc(S(=O)(=O)N/N=C\C=C\c2ccccc2)cc1 | – | – | 7.89% (inactive) | – |
| COc1ccc(S(=O)(=O)N2CCN(C(c3ccccc3)c3ccccc3)CC2)cc1NC(C)=O | – | 5.87 | -2.59% (inactive) | – |
| COc1ccc(CCN(/C=C2\Sc3ccccc3C2=O)C(C)=O)cc1OC | – | 23.5 | -6.81% (inactive) | – |
| Cc1ccc(C(=O)Nc2ccc(N3CCN(C)CC3)cc2)cc1C | inactive | 4.5 | – | – |
| CCOc1cc(/C=N/NC(=O)c2cccnc2)ccc1OC(=O)c1ccco1 | – | -16.1 | -11.5% (inactive) | – |
| CCCCC1C2C(=O)N(c3ccc(C)cc3)C(=O)C2ON1c1ccccc1 (stereo unspecified) | – | 7.09 | 0.528% (inactive) | – |
| C=CCOc1ccc(C(=O)Nc2ccccc2C(=O)NCc2cccnc2)cc1 | – | 18.4 | – | 3.26 µM (active) |
| Cc1ccc2ncnc(Nc3cccc([N+](=O)[O-])c3)c2c1 | – | 12.6 | – | 8.2 µM (active) |
| O=C1NC(c2ccc(Cl)cc2)Nc2ccccc21 (stereo unspecified) | inactive | -23.5 | – | – |

| SMILES | outcome | cell number change [%] | lipid storage change, negative = inhibition | Potency |
| --- | --- | --- | --- | --- |
| CCC(C)c1ccc(OCCN2CCCC2)cc1 (stereo unspecified) | – | 7.66 | – | 23.1 µM (active) |
| CC(=O)c1c(C)[nH]c2ccccc2c1=O | inactive | -9.21 | – | – |
| Cc1ccc(S(=O)(=O)Nc2ccc3nc(C)sc3c2)cc1 | – | -22.9 | -16% (inactive) | – |
| N#Cc1sc2nc(-c3cccs3)cc(-c3ccc(F)cc3)c2c1N | inactive | -15.9 | – | – |
| Cc1ccc(C(=O)C(OC(=O)CCC(=O)Nc2cccc(C)c2)c2ccccc2)cc1 (stereo unspecified) | – | -1.69 | -7.6% (inactive) | – |
| O=[N+]([O-])c1cc(C(F)(F)F)ccc1N1CCC(O)CC1 | inactive | 9.29 | – | – |
| O=C(NC(Cc1ccccc1)C(=O)O)c1ccccc1 (stereo unspecified) | – | -3.84 | -0.615% (inactive) | – |
| COc1ccc(-c2csc3ncnc(N4CCN(S(=O)(=O)c5ccc(Cl)s5)CC4)c23)cc1 | inactive | – | – | – |
| Cc1ccccc1NC(=O)CCc1nnc2ccc(N3CCC4(CC3)OCCO4)nn12 | – | 15.5 | -6.37% (inactive) | – |
| O=c1oc(-c2cc3ccccc3o2)nc2sc3c(c12)CCCC3 | – | -5.74 | 0.767% (inactive) | – |
| Fc1ccc(-c2ccc(/C=N\n3cnnc3)o2)cc1Cl | inactive | – | – | – |
| CSc1cccc(CNC(=O)CC2C(=O)NCCN2CC(C)(C)C)c1 (stereo unspecified) | – | 22 | 10.7% (inactive) | – |
| COC(=O)c1cc(C(=O)N2CCc3ccccc32)cc([N+](=O)[O-])c1 | – | 3.51 | 8.69% (inactive) | – |
| Cc1ccc2nc(-c3ccccn3)cc(C(=O)NC3CCN(C)CC3)c2c1 | – | – | – | 25.9 µM (active) |
| COc1ccc2c(c1)CCc1c(C(=O)NCc3ccc(Cl)cc3)noc1-2 | – | 3.58 | -2.21% (inactive) | – |
| CCC(CC)C(=O)Nc1nnc(S(=O)(=O)N2CCCc3ccccc32)s1 | – | -8.08 | 20.3% (inactive) | – |
| CCOC(=O)COc1ccccc1C(=O)c1cnn(-c2ccccc2)c1 | – | 3.88 | 8.31% (inactive) | – |
| CCCN(CCC)Cc1c(C(=O)N/N=C/C(C)=C\c2ccco2)nnn1-c1nonc1N | – | -11.1 | – | 11.6 µM (active) |
| CC(C)CNC(=O)CN1C(=O)NC2(CCCc3ccccc32)C1=O (stereo unspecified) | – | 7.92 | -4.01% (inactive) | – |
| COc1ccc(C(NC(=O)CNC(C)=O)C(=O)Nc2ccc3c(c2)OCCO3)cc1 (stereo unspecified) | – | 8.96 | -2.63% (inactive) | – |
| COc1ccc(OC)c(CCNC(=O)Cn2cccc2C(=O)c2ccccc2)c1 | inactive | – | – | – |
